# High-throughput results as filed in PubChem BioAssay.
# 697 NFkB inh: lowers PMA/ionomycin-induced NF-kB signal in 697 B cells; 697 B-cell NF-kB luciferase reporter, 16 h; inhibition, % at 4 µM; 0.33% of 330,000 active; in the data active = inhibition above about 35%
# Beta cell apopt: beta cell apoptosis inhibition; INS-1E cytokine-induced death, ATP luminescence, 48 h; percent of positive-control rescue, neutral wells zero; protection from apoptosis, % (no concentration beside the values); 0.8% of 300,000 active;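 active = Every replicate reaches about 75%, or at least half do and their mean reaches it too, limit read from the data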;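 note: 0% = cytokine-treated negative control wells and 100% = positive control rescue; higher means more ATP so stronger rescue from cytokine killing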
# Mdm2-MdmX inh: inhibitors of human Mdm2/MdmX interaction. O15151+Q00987. SaOS-2 split-luciferase Mdm2/MdmX complementation, luminescence. inhibition, % at 8 µM. 3% of 330,000 active. AID 485346;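 active = inhibition of at least 50% at 8 µM in the primary screen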
# Target sequence (O15151 whole entry, looked up): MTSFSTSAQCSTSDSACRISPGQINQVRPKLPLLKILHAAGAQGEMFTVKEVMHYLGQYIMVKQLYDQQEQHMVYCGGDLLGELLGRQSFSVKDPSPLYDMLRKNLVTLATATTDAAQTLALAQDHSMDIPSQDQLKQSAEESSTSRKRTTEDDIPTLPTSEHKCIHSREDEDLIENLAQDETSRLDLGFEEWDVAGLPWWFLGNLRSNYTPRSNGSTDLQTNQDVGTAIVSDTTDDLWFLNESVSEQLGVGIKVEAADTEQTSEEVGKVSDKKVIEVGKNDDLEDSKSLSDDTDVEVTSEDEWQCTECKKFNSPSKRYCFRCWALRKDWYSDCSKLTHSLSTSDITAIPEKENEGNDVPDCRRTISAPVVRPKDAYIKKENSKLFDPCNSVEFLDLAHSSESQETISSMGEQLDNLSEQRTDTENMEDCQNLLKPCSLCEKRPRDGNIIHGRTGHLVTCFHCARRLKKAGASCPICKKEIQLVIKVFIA
# Target sequence (Q00987 whole entry, looked up): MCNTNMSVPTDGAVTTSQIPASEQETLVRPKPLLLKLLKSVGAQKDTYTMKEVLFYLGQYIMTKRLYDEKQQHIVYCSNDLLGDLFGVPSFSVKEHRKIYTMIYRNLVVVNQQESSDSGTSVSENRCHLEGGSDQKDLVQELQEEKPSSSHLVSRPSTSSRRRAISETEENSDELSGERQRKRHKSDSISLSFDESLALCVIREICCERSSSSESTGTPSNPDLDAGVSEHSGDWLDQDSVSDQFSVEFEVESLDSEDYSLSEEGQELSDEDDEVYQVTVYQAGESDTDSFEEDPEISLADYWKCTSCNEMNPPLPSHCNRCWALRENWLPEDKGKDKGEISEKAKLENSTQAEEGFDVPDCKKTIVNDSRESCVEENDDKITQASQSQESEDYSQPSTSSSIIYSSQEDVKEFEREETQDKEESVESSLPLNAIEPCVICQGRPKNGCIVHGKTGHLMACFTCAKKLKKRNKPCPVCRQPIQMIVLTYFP
# Jurkat NFkB inh: inhibitors of the PMA/ionomycin-induced NF-kB reporter in Jurkat cells. 0.53% of 330,000 active. AID 435003. inhibition, % at 4 µM. PMA/ionomycin-induced NF-kB luciferase reporter, luminescence; in the data active = inhibition above about 50%
# Gli-Sufu antag: blocks Gli-Sufu signaling in a luciferase reporter | 0.74% of 340,000 active | Sufu-KO-LIGHT fibroblasts, Gli luciferase reporter luminescence | inhibition, % at 5 µM;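 active = inhibition above about 55%, limit read from the data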;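 note: 0% = DMSO-treated cells and 100% = wells with medium but no cells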
# Jurkat NFkB conf: lowers PMA/ionomycin-induced NF-kB signal in Jurkat cells; shares compounds with Jurkat NFkB inh; Jurkat NF-kB luciferase, 16 h; inhibition, % at 4 µM; 27% of 2,700 active;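 active = inhibition reaching about 45% at 4 µM in either replicate, limit read from the data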;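 note: plate controls were PMA/ionomycin stimulated DMSO wells for no effect and unstimulated DMSO wells for full effect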
# * = called active by the depositor; / = not tested or not shown. Only some compounds are listed: those with a hit (about 4% of all), similar ones and a draw of the others.
SMILES,697 NFkB inh,Beta cell apopt,Mdm2-MdmX inh,Jurkat NFkB inh,Gli-Sufu antag,Jurkat NFkB conf
CCOC(=O)c1sc2nc3c(cc2c1N)COC(C)(CC)C3 (configuration not stated),-192,-4,-158,-212,-151,-110
Cc1c(NC(=O)COC(=O)/C=C/c2cccc(Br)c2)c(=O)n(-c2ccccc2)n1C,-13,-2,-37,-4,1,/
COc1cc2c(cc1O)CC[C@@H]1[C@@H]2CC[C@]2(C)[C@@H](O)CC[C@@H]12,-43,11,42,61*,-12,54*
CCC(CC)N1CCN(C(=O)c2cccc(Cl)c2)CC1,4,-1,-14,7,-26,/
CC(=O)Nc1ccc(C2=NNC(=Nc3cccc(S(=O)(=O)N(C)C)c3)SC2)cc1,19,96*,20,14,-6,/
Cc1ccccc1C(=O)N1CCN(c2ncnc3c2cnn3-c2ccccc2)CC1,-12,-1,-6,17,26,/
O=C(Cc1ccc([N+](=O)[O-])cc1)Nc1cccnc1,17,81*,6,21,13,/
N=c1c(C(=O)NCC2CCCO2)cc2c(=O)n3ccccc3nc2n1Cc1ccco1 (configuration not stated),12,-3,24,15,2,/
CC(Nc1nc(-c2ccc(F)cc2)cs1)c1nc2cc(Cl)c(Cl)cc2n1CCOCCO (configuration not stated),-12,7,30,5,16,/
NS(=O)(=O)c1cc(Cl)c(NC(=O)COC(=O)c2ccccn2)c(Cl)c1,11,4,8,-1,0,/
O=[N+]([O-])c1cc2no[n+]([O-])c2cc1N1CCCCC1,/,/,/,/,-10,/
O=C(NC1CCN(Cc2ccccc2)C1)c1cc(COc2ccc(F)cc2F)on1 (configuration not stated),6,20,11,-4,33,/
O=C(NCc1cccnc1)C(=O)Nc1ccc([N+](=O)[O-])cc1,1,2,11,6,4,/
Cc1cc(C)c(NC(=O)CNC(=O)COC(=O)CNC(=O)c2ccc(Cl)cc2Cl)c(C)c1,19,/,10,0,-12,/
COc1cccc(NC(=O)c2cnn(-c3ccccc3)c2C)c1,-187,3,-113,-169,-89,-82
O=[N+]([O-])c1ccc(O)c(/C=N/Nc2ccc(Cl)nn2)c1,-121,110*,40,53*,86*,78*
O=C(/C=C/c1ccc(O)c(O)c1)OCCc1ccccc1,-71,-2,28,55*,50,4
O=[N+]([O-])c1ccc(N/N=C/c2cccc(O)c2O)cc1,-112,25,-24,81*,36,-5
COc1cc(CNCCc2ccc(S(N)(=O)=O)cc2)ccc1OCC(=O)NC1CCCCC1,5,-7,23,-2,3,/
COc1ccc(N(C(=O)CCl)C(C(=O)NCCc2ccccc2)c2cccs2)cc1 (configuration not stated),/,-4,/,/,95*,/
OCC[C@H]1C[C@@H](O)[C@H](O)[C@@]2(CCCCO2)O1,13,-4,-2,32,-1,/
O=C(NNc1ccccc1)Nc1ccccc1F,10,-8,12,-3,21,/
CCOC(=O)c1cc(CC)sc1NC(=O)c1cc([N+](=O)[O-])ccc1N1CCOCC1,18,6,42,59*,17,38
COc1ccc(CCCNC(=O)C2CCC(=O)N(CCc3cccc(F)c3)C2)cc1 (configuration not stated),13,5,36,8,1,/
COc1cc2ccccc2cc1C(=O)NC1CCC(C)CC1 (configuration not stated),-59,-16,-103,95*,-61,-47
SMILES,697 NFkB inh,Beta cell apopt,Mdm2-MdmX inh,Jurkat NFkB inh,Gli-Sufu antag,Jurkat NFkB conf
COC(=O)c1sc(N2CCN(c3ccc(Cl)cc3)CC2)nc1N,-21,1,23,61*,7,7
Cn1nc(C(F)(F)F)c2cc(C(=O)Nc3ccc(F)cc3)sc21,11,7,10,-2,14,/
COc1ccc(-c2ccc3c(c2)S(=O)(=O)c2cccc(C(=O)NC4CCCCC4)c2C3=O)cc1OC,-19,-7,6,2,0,/
COc1ccc(CNC(=S)Nc2ccccc2)cc1,-9,1,9,-5,17,/
COc1ccc(Cn2c(=O)[nH]c3cc(C(=O)N4CCN(c5ccc(OC)cc5)CC4)ccc3c2=O)cc1,-20,-2,21,3,10,/
Cc1sc(NC(=O)c2cc(-c3ccccc3)nc3ccccc23)c(C(N)=O)c1C,-11,21,16,-15,6,/
O=C(Nc1ccc(OCC(=O)N2CCOCC2)cc1)Nc1cccc2ccccc12,15,7,32,19,-2,/
Nc1c(C(=O)NCc2ccccc2)c2nc3ccccc3nc2n1CCCN1CCOCC1,7,7,17,12,14,/
O=C(NCc1ccc(Cl)cc1)C(=O)NCC(c1cccnc1)N1CCN(c2ccc(F)cc2)CC1 (configuration not stated),-43,23,7,14,34,/
CS(=O)(=O)N1CCN=C1SCc1ccc([N+](=O)[O-])cc1,-22,-2,-17,-11,1,/
NNC(=O)c1cc2c(s1)-c1cc(Cl)ccc1SC2,-13,3,32,10,-10,/
COc1ccc(C(=O)CCNc2ccc(F)cc2)cc1,-119,5,-22,70*,-48,-27
C/C(=N\NC(=O)c1ccc(OC2OCCOC2Oc2ccc(C(=O)N/N=C(\C)c3ccncc3)cc2)cc1)c1ccncc1 (configuration not stated),-47,-22,30,52*,-2,8
CCCCCCc1cc2cc(-c3nnc(-c4cc(OC)c(OC)c(OC)c4)o3)c(=O)oc2cc1O,9,5,10,10,12,/
O=C(Nc1cccnc1)c1ccc(C(=O)Nc2cccnc2)cc1,-3,-1,38,5,-3,/
C/C(=N\NC(=O)c1c([N+](=O)[O-])c(C)nn1C)c1ccc(NC(=O)C2CCCC2)cc1,9,7,48,53*,40,50*
O=C(NCc1ccco1)c1ccc(N2CCCCC2)c([N+](=O)[O-])c1,-28,-1,14,28,-5,/
O=C(N/C=C/c1ccccc1)c1ccccc1,-196,2,-164,-176,/,15
C=CCNc1nc(-c2ccc3c(c2)OCCO3)cs1,-181,-2,-163,-152,-101,-8
Cc1ccc2c(c1)sc1nc(=O)n(-c3cccc(Cl)c3)c(=O)n12,-78,0,-153,-167,-106,-34
CN1CCCC1CCNc1ccc2c(=O)c3ccccc3oc2c1 (configuration not stated),-161,4,-58,-218,-16,-38
Cc1cccc(S(=O)(=O)Nc2nc3ccccc3nc2NCc2ccc3c(c2)OCO3)c1,-5,/,11,1,5,/
Cc1ccc(N2CC(C(=O)OCC(=O)Nc3ccc(F)cc3F)CC2=O)cc1 (configuration not stated),25,/,1,11,-10,/
Cc1ccc(S(=O)(=O)N2CCN(C(=O)CN3C(=O)c4ccc([N+](=O)[O-])cc4C3=O)CC2)cc1C,16,0,-5,1,7,/
Cc1nc(SCC(=O)Nc2cccc(Cl)c2)n[nH]1,7,-4,-6,10,-93,/
Brc1ccc(-c2nc3ccccc3s2)s1,-170,3,-168,-164,-118,-102
c1ccc(-c2oc3ncnc(NCCCN4CCOCC4)c3c2-c2ccccc2)cc1,9,-5,16,5,11,/
CCOC(=O)c1c(NC(=O)CSc2c[nH]c3ccccc23)sc2c1CCC2,-19,6,20,55*,9,10
COc1nc(C)ccc1-c1noc(-c2ccco2)n1,-158,-2,-128,-171,-78,-105
Cc1nn(-c2nc3ccccc3[nH]2)c(=O)c2ccccc12,/,86*,/,/,79*,/
